# Data from PubChem BioAssay AID485358 (National Center for Advancing Translational Sciences (NCATS), 2010).
# The campaign covered roughly 340,000 compounds. About 1,800 (0.53%) were called active. Many of the other results were omitted from the sample, so actives are more common in it than they were. A number with no mark means an inactive call.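 Rule for the calls: active = activation over 3 SD above normal in the single-dose calcium agonist read (cut at about 30% in these data); inactive = the rest.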
# Target: D(2) dopamine receptor (Homo sapiens) (UniProt P14416)
# Assay: HTS Assay for Allosteric Agonists of the Human D2 Dopamine Receptor: Primary Screen for Agonists; note: 0% is about no effect
# Settings: HEK293 T-REx D2 cells, calcium flux agonist mode; at 2 µM; active compounds read high
# Source text: NIH Chemical Genomics Center [NCGC] NIH Molecular Libraries Probe Centers Network [MLPCN] MLPCN Grant: NS064831-01 Assay Submitter (PI): David Sibley Dopamine receptors (DARs) are involved in the etiology and/or therapy of a number of neuropsychiatric and endocrine disorders. For instance, all receptor-based antiparkinsonian drugs work via stimulating the D2 DAR subtype whereas all FDA-approved antipsychotic agents are antagonists of this receptor. […] There are three different types of allosteric modulators that we are seeking, two of which will stimulate or augment receptor signaling, allosteric agonists and potentiators, while the third, allosteric antagonists, will attenuate receptor signaling. The present primary screening assay measures compound agonism by tracking calcium flux in a […], inducible Hek293 Trex D2 cell line.
# Freshly passaged cells are plated in 1536 well black, clear bottom plates at a density of 4000 cells/well in 3 ul of complete media containing 1x tetracycline inducer. After an overnight incubation at […] in 5% CO2, cells are loaded with 2 ul of the no wash Calcium Assay Kit (ABD Bioquest) and incubated at room temperature for 30 to 90 minutes. Agonist read: A 10 cycle (1 second/cycle) baseline measurement is taken and then the FDSS online 1536 pintool delivers 23 nl of compound library (as well as dopamine controls) to the plate. The plate is measured for kinetically at 1 cycle/sec for 180 seconds and is considered to be the agonist portion of the assay (eg, compounds which activate a positive calcium response during this portion are flagged as potential agonists). Following the 180 second read, 1 ul of either an EC20 (positive modulation assay) or EC80 (negative modulation assay) is delivered by an onboard pipette head. Measurements are taken kinetically for an additional 180 seconds.
# Sequence of D(2) dopamine receptor (Homo sapiens) (P14416 whole entry, looked up): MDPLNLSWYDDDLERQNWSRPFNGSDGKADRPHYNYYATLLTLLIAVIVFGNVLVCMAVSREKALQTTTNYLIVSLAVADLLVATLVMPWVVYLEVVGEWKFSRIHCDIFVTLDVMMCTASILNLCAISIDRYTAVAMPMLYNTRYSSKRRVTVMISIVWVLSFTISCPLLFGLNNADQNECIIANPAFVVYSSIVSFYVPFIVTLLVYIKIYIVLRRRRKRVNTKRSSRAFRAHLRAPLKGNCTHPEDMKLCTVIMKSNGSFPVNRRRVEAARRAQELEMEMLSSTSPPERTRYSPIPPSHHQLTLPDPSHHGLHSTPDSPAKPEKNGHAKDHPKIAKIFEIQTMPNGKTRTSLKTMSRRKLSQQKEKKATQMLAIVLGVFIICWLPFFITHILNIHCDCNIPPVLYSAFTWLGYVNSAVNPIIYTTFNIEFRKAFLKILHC
row,SMILES,activation
1,CC(=O)Nc1ccc(OCC(O)CN2CCN(c3ccccc3Cl)CC2)cc1 (centres undefined),71.6% (active)
2,CSc1cccc(NC(=O)CN2C(=O)CCc3cc(S(=O)(=O)N4CCCCC4)ccc32)c1,1.49%
3,OC(COc1ccc2c(c1)CCC2)CN1CCN(c2cccc(Cl)c2)CC1 (centres undefined),55.1% (active)
4,CCc1ccc2oc(-c3ccc(N)cc3)nc2c1,0.79%
5,O=CN1CCN(C(=O)c2ccc(Br)o2)CC1,0.34%
6,COc1ccc(-c2cn3nc(N4CCCC(C(=O)NCCCOC(C)C)C4)sc3n2)cc1 (centres undefined),-0.281%
7,COc1cccc(C(=O)NCc2ccc3c(c2)CCN3C(=O)c2ccncc2)c1,-0.0874%
8,COc1cc(C(=O)NCC(c2ccc(Cl)cc2)N2CCOCC2)cc(OC)c1OC (centres undefined),-0.027%
9,O=C(CSC1CC(=O)N(CCc2ccccc2)C1=O)Nc1ccc(Cl)cc1 (centres undefined),49.2% (active)
10,Cc1csc2nc(COC(=O)c3ccccc3NC(=O)c3ccccc3Cl)cc(=O)n12,0.344%
11,Cc1ccc2ncc(C(=O)Nc3ccc(OC(F)(F)F)cc3)c(=O)n2c1,-0.574%
12,CC(=O)N1CCCc2cc(S(=O)(=O)Nc3ccc(Cl)cc3F)ccc21,0.983%
13,COc1cccc(CNC(=O)C2CCCN(c3ncnc4c3nc3n4CCCCC3)C2)c1 (centres undefined),-0.0991%
14,CCOc1ccc(NC(=O)Cn2cc(C(=O)c3ccc(C)cc3)c(=O)c3cc4c(cc32)OCCO4)cc1,-0.524%
15,O=C(C(Cl)Cl)N1CCN(c2ccccn2)CC1,4.39%
16,Cc1ccc(OCCn2c(CNc3ccccc3C)nc3ccccc32)cc1,0.246%
17,COc1cc(OC)c(OC)cc1/C=C/c1nc2ccccc2c(=O)n1-c1ccc(Br)c(C)c1,1.46%
18,O=C(CN1CCN(c2ncccn2)CC1)Nc1ccccc1C(F)(F)F,57.8% (active)
19,Cc1ccc(Nc2ccc3cc(S(=O)(=O)N4CCCCC4)ccc3n2)cc1F,0.936%
20,OC(COCc1ccco1)CN1CCN(c2ccccc2)CC1 (centres undefined),85.6% (active)
21,Cc1ccc(Cl)cc1NC(=O)/C(C#N)=C\c1cn(Cc2ccc(F)cc2)c2ccccc12,0.348%
22,CCN(C(=O)Cn1c(=O)nc(-c2ccccc2)c2cc(Cl)ccc21)c1cccc(C)c1,6.7%

row,SMILES,activation
1,CC(C)CCN1CCN(Cc2ccc(C(F)(F)F)cc2)CC1CCO (centres undefined),-0.55%
2,CCOc1ccc(CNC(=O)c2ccc(CS(=O)c3ccccc3)o2)cc1 (centres undefined),-0.363%
3,CCc1ccc2oc(-c3ccc(C)c(NC(=O)/C=C/c4ccco4)c3)nc2c1,0.62%
4,CCOc1ccc(/C=C(\C#N)c2nc3ccccc3c(=O)[nH]2)cc1OC,-1.7%
5,O=C(CN1CCN(c2ccccn2)CC1)NCc1cccs1,18.2%
6,CCc1ccc2oc(-c3ccc(NC(=O)c4cc5ccccc5o4)cc3)nc2c1,0.271%
7,O=C(NCCCN1CCCCCC1)C1CC(=O)N(C2CCCC2)C1 (centres undefined),0.131%
8,Cc1nc(CN2CCN(C(=O)CCc3nnc(Cc4c[nH]c5ccccc45)o3)CC2)cs1,0.942%
9,CC(=O)NCC(O)c1ccc([N+](=O)[O-])cc1 (centres undefined),-2.19%
10,COc1ccc2oc(=O)cc(CN3CCOCC3)c2c1,0.172%
11,CCn1cc(C(=O)N2CCN(c3cc(Cl)ccc3C)CC2)c(=O)c2cc(S(=O)(=O)N3CCCC3)ccc21,0.428%
12,O=C(Cc1ccc(Br)cc1)N1CCN(c2ccccn2)CC1,0.551%
13,COc1cccc(OCc2cc(C(=O)N3CCN(C(=O)c4ccco4)CC3)no2)c1,-0.444%
14,O=C(O)/C=C/c1ccc(S(=O)(=O)N2CCCCCC2)cc1,19.8%
15,COc1ccc(N2CCN(S(=O)(=O)c3ccc(-c4coc(C)n4)cc3)CC2)cc1,-0.462%
16,COc1ccc(-c2nn3c(=O)cc(CN4CCN(C(=O)c5ccc(OC)c(OC)c5)CC4)nc3s2)cc1,0.0582%
17,CCN1CCN(CCCNC(=O)c2ccc3c(c2)sc2nc(-c4ccc(OC)cc4)cn23)CC1,1.86%
18,Cn1c(C(=O)NCCc2ccsc2)cc2c(=O)n(C)c3ccccc3c21,0.0188%
19,c1ccc2cc3[nH]c(CN4CCCCC4)nc3cc2c1,39.6% (active)
20,CC(C)c1ccc(C2CC(=O)N3CN(C4CCCCC4)CSC3=C2C#N)cc1 (centres undefined),0.111%
21,COc1ccc(C2=NC3(CCCCC3)N(CC(=O)Nc3ccc(C(C)C)cc3)C2=O)cc1,-0.0796%
22,O=C(OCc1nc2ccccc2[nH]1)C1CCCCC1,41.5% (active)
